# Screening data from PubChem.
# The list is not random: actives were taken first. Their share in the collection is about 2.2%.
# ANO1 block: TMEM16A chloride channel inhibitors, primary screen, cell-based, HTS. Anoctamin-1 (Mus musculus), Q8BHY3. HEK293 TMEM16A/YFP iodide influx fluorescence, ionomycin. normalized B-score (activity score, 25-100; higher = stronger inhibition) at 10 µM. 310,000 compounds, 1.2% hits;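 active = ratio plate-corrected score three or more library SD toward inhibition, starting fluorescence score within five deviations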;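 note: score derived from kinetic fluorescence span divided by baseline fluorescence per well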
# ANO1 activ: TMEM16A chloride channel activators or potentiators, primary screen, cell-based, HTS | 340,000 compounds, 0.3% hits | AID 623877, 2012 | HEK293 TMEM16A/YFP-H148Q/I152L, iodide quench fluorescence; stronger effect = lower value | B-score at 10 µM;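 active = fluorescence-ratio B-score plate-corrected deviation score at least 3 library SD below zero, with starting fluorescence score within 5 deviations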;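 note: channel opened by trigger with iodide after compound preincubation; score built on the fluorescence ratio of max minus min over baseline; more negative score means more quench and so TMEM16A activation or potentiation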
# GRK2 aptamer HTS: compounds blocking aptamer binding on GRK2 – biochemical, human GRK2, bead flow cytometry, HTS, primary screen; FAM-aptamer displacement from GRK2; inhibition of aptamer binding, % at 10 µM; 330,000 compounds, 0.59% hits;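 active = inhibition of aptamer binding above 40%, roughly 3 SD of noise, on plates passing a quality check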;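 note: median bead fluorescence of bound FAM aptamer so fluorescent compounds give negative values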
# TLR4-MyD88 BLA: inhibitors of TLR4-MyD88 association in cells, primary screen, cell-based, HeLa CL3-4, BLA complementation, FRET ratio; Toll-like receptor 4 (Homo sapiens) + Myeloid differentiation primary response protein …; HeLa CL3-4 TLR4/MyD88 BLA complementation; inhibition, % at 8.4 µM; 200,000 compounds, 0.18% hits; AID 861, 2007; in the data active = inhibition above about 25%;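 note: 0% = vehicle and 100% = reference inhibitor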
# Target sequence (O00206 whole entry, looked up): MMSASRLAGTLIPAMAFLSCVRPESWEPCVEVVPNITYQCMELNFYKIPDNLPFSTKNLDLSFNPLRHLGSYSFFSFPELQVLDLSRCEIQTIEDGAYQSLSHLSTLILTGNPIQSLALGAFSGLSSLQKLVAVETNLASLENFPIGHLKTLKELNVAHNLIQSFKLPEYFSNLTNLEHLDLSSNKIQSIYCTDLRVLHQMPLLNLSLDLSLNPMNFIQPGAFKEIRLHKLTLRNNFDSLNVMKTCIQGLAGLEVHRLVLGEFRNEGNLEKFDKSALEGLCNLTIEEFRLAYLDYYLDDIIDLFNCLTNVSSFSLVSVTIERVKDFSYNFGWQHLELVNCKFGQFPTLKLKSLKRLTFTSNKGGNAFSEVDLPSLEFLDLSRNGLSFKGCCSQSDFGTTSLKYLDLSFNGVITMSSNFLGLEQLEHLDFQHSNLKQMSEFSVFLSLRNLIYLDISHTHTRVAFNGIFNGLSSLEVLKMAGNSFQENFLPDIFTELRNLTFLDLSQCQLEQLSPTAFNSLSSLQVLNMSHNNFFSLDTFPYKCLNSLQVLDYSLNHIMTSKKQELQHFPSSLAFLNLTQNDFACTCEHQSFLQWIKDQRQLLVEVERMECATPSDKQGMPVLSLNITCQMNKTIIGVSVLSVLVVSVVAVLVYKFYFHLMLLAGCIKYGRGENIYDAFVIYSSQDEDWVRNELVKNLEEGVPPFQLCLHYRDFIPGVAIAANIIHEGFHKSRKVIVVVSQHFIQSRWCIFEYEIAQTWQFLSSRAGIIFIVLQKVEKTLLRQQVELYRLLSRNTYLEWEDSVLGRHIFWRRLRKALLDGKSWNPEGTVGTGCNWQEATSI
# Target sequence (Q99836 whole entry, looked up): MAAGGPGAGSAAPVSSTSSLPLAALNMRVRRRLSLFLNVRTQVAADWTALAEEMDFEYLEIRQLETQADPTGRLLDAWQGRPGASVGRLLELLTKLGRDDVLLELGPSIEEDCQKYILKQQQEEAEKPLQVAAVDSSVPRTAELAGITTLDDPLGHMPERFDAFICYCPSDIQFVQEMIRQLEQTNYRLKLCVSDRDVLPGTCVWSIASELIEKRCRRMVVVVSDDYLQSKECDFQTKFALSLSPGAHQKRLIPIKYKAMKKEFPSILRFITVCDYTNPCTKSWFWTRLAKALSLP
# NOD2 RIPK2 PPI: NOD2-RIPK2 binding disruptors in cells, primary screen, fluorescence, CHO cells, BLA complementation; Receptor-interacting serine/threonine-protein kinase 2 (Homo sapiens), O43353; CCF4 ratio; inhibition, % at 4.98 µM; 360,000 compounds, 0.38% hits; AID 624267, 2012; in the data active = inhibition above about 21%;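 note: 0% = vehicle only and 100% = reference blocker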
# TLR9-MyD88 inh: inhibitors of TLR9-MyD88 association in cells, primary screen, cell-based, CHO, BLA complementation, fluorescence | inhibition, % at 4.98 µM | CCF4 FRET ratio | Toll-like receptor 9 (Homo sapiens) + Myeloid differentiation primary response protein … | AID 504734, 2011 | 340,000 compounds, 0.21% hits;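 active = inhibition above the mean over all tested compounds plus 3 SD, cut at about 21% in these data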;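 note: 0% = DMSO only wells and 100% = clavulanate BLA inhibitor control wells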
# Numbers without * were called inactive; i = inactive; nt = no result given.
SMILES,ANO1 block,ANO1 activ,GRK2 aptamer HTS,TLR4-MyD88 BLA,NOD2 RIPK2 PPI,TLR9-MyD88 inh
COc1ccc(-c2cc(C(F)(F)F)c(C#N)c(SCC(=O)Nc3ccc(C)cc3)n2)cc1,i,i,5,-7,0,7
CCCCCCn1cc(CN2CC(N3CCN(CCO)CC3)CS2(=O)=O)nn1 (stereo unspecified),nt,nt,nt,nt,-1,nt
O=C(NCc1ccccc1Cl)c1ccc(S(=O)(=O)Nc2cccc(C(F)(F)F)c2)cc1,100*,i,0,9,1,6
Cc1ccc(Nc2nnc(SCC(=O)Nc3ccc(S(=O)(=O)N4CCOCC4)cc3)s2)cc1,i,i,0,3,-2,-2
CCN(C(=O)COC(=O)/C=C/c1ccco1)C1CCCCC1,nt,i,49*,nt,-6,3
COc1cc(/C=N/N=C(N)N)ccc1OCc1ccccc1Cl,100*,i,0,-10,-1,3
CN(Cc1ccccc1)C(=O)NC1CCCCC1,i,i,0,-9,-3,6
Cc1ccc(OC/C(O)=C(\C#N)c2nc3ccccc3s2)cc1,100*,i,0,6,5,-12
CCc1noc(C)c1C(=O)Nc1nnc(CC(C)C)s1,i,i,0,nt,1,5
COc1ccc(-c2n(Cc3ccccc3)c3ccccc3[n+]2Cc2ccccc2)cc1,25*,i,0,18,-1,-4
CC(C)CN(C(=O)CN(C)C(=O)c1ccco1)c1c(N)n(CC(C)C)c(=O)[nH]c1=O,i,i,1,nt,-5,14
O=c1cc(-c2ccc([N+](=O)[O-])cc2)nc2cc(-c3ccc(Cl)cc3)[nH]n12,i,nt,58*,-1,nt,nt
C/C(=N\NC(=O)c1ccccc1F)c1ccc2c(c1)Nc1ccccc1S2,i,i,1,18,6,0
COC(=O)c1c(N)[nH]c(C(=O)c2ccccc2)c1-c1ccccc1Br,nt,nt,nt,nt,-2,nt
COc1ccccc1C(CC(=O)Nc1ccc(Cl)cc1)c1ccc(OC(C)C)cc1 (stereo unspecified),i,i,0,3,-11,-4
COc1ccc(CC(=O)N/N=C/c2cccn2-c2ccc([N+](=O)[O-])cc2)cc1OC,i,-12*,1,2,-1,-2
Cc1ccc(N=Cc2c(O)c3ccccc3n(C)c2=O)cc1,i,i,0,nt,0,6
COc1ccc(N2CCN(C(=O)CSc3nnc4n3C(C)(C)Cc3ccccc3-4)CC2)cc1,25*,i,0,-15,5,1
CCCc1nnc(SCC(=O)N2CCCCC2C)n1CC1CCCO1 (stereo unspecified),25*,i,0,9,9,0
CCOC(=O)[C@]12CCC=C1N(Cc1cccc3ccccc13)C(=O)[C@H](CC(=O)NCC1CCCCC1)C2,nt,nt,nt,nt,15,nt
O=C(COc1cccc2ccccc12)N/N=C/c1ccccc1OCc1ccc(C(=O)O)cc1,100*,i,0,-1,-3,-1
O=C(CCNS(=O)(=O)c1c(Cl)cccc1Cl)OCC(=O)c1ccccc1F,i,i,0,-6,-3,4
C=CCn1c(Cc2c(C)[nH]c3ccccc23)nnc1SCC(=O)NCc1ccc(F)cc1,100*,i,2,-6,-3,-13
COc1ccc(S(=O)(=O)Nc2ccc(Cc3ccncc3)cc2)cc1OC,25*,i,1,nt,5,-3
Cc1ccc(NC(=O)C(=O)NCCCN2CCOCC2)c(C)c1,i,i,0,nt,-2,5
